Cruzain noTriton – cruzain (T. cruzi) inhibition without detergent; P25779; purified cruzain, Z-FR-AMC fluorescence, no detergent; Potency, µM, actives largely listed as inhibitors; actives 2.3% (n = 200,000); AID 1476; also: nearly all actives have a fitted effect of over 40% in size
Target sequence (P25779 123-467 limits assumed): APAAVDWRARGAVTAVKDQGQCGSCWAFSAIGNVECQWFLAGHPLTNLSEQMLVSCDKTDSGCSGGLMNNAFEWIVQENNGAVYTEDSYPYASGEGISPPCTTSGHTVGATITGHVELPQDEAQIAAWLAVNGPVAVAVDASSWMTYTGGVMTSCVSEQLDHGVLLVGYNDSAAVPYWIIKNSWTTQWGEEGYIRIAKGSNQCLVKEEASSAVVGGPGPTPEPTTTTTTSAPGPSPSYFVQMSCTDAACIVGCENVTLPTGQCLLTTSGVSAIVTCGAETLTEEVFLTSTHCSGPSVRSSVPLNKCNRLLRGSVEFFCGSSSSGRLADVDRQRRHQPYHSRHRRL
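Detergent-free condition (0.00005% Triton X-100) in acetate buffer pH 5.5 with DTT. 1.5 nM enzyme and compound were pre-mixed 15 min, then 2 uM Z-FR-AMC substrate added; reaction progress from fluorescence change between first and third reads (60 s).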
Cruzain Triton – inhibitors of Trypanosoma cruzi cruzain with detergent | P25779 | purified cruzain, Z-FR-AMC fluorescence, 0.01% Triton | Potency, µM, usual class: inhibitors | actives 0.43% (n = 200,000); also: nearly all actives have a fitted effect of over 40% in size
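Steps: dispense cruzain (1.5 nM final) in acetate buffer pH 5.5 with DTT and 0.01% Triton X-100; pin-transfer compounds; incubate 15 min RT; add Z-FR-AMC (2 uM final); read fluorescence every 30 s, using the 60 s intensity change.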
Each line names hits and unclear results; the compound was inactive in the other large screens; ! = repeats disagree. Compounds with a hit are over-represented: about 2.5% of the library has one in this group of screens. Calls follow the shape of the dose curve; as a rule, active = well fitted curve in the direction sought with a large enough effect; inconclusive = small, poorly fitted or top-dose-only effect, or another doubt; inactive = no such curve, though single readings can be large; an effect the other way counts as inactive or inconclusive.

CCn1c2ccccc2c2cc(NC(=O)c3ccc(C)c([N+](=O)[O-])c3)ccc21	Cruzain noTriton 25.1µM
O=C(O)[C@@H](O)[C@@H](O)[C@@H](O)[C@@H](O)c1nc2ccccc2s1	none
Cc1oc(-c2ccc(C(=O)NCc3ccc(Cl)cc3)cc2)nc1CS(=O)(=O)c1ccccc1	Cruzain noTriton 25.1µM
CCOC(=O)c1ccc(NC(=O)Cc2noc3ccc(C)cc23)cc1	none
CCCCOP(=O)(OCCCC)C(Nc1ccccc1)c1ccc2c(c1)OCO2 (centres undefined)	none
Cc1ccc(S(=O)(=O)NCC(c2ccc(N(C)C)cc2)N2CCc3ccccc32)cc1C (centres undefined)	none
O=C(Nc1ccc(N2CCCC2)c(Cl)c1)c1ccc(Br)o1	Cruzain noTriton 10µM
CC(C)(C)C1CCc2c(sc(NC(=O)c3ccc(Cl)cc3)c2C(=O)NCc2ccco2)C1 (centres undefined)	none
Clc1ccc(/C=N/Nc2nnc(Cl)c3ccccc23)cc1	Cruzain noTriton 25.1µM
O=C(COC(=O)CN1C(=O)c2ccccc2C1=O)Nc1ncc(Cl)cc1Cl	none
CCn1cc(C(=O)OCC(=O)Nc2cc(Cl)ccc2OC)c(=O)c2ccc(C)nc21	none
CS(=O)(=O)N1CCC2(CC1)CN(c1ncccn1)C2	Cruzain noTriton 15.8µM
CCc1c(CN2CCN(c3cccc(C)c3)C(C)C2)csc1C (centres undefined)	none
N#CC(=C(/N)Sc1ccccc1N)/C(C#N)=C(/N)Sc1ccccc1N	Cruzain noTriton inconclusive
CCOc1ccc(-n2c(=O)cc(N3CCN(c4ccccc4)CC3)[nH]c2=O)cc1	Cruzain noTriton 2µM
Cc1cc(C)c(S(=O)(=O)N2CCN(c3ccc([N+](=O)[O-])c(NCC4CCCO4)c3)CC2)c(C)c1 (centres undefined)	Cruzain noTriton inconclusive
O=C(NCCc1ccc(Cl)cc1)c1ccc2c(c1)N(Cc1ccccc1)C(=O)CS2	Cruzain noTriton 32µM
COc1cccc(-n2c(/C=C/c3ccccc3O)nc3ccccc3c2=O)c1	Cruzain noTriton 20µM
COc1ccc(NC(=O)Cc2noc3ccc(C)cc23)cc1Cl	Cruzain noTriton 25.1µM, Cruzain Triton inconclusive
COc1ccc2c(c1)c1nnc(SCC(=O)N3CCCCC3C)nc1n2C (centres undefined)	Cruzain Triton 14.1µM
COc1ccc(C(=O)NCC(=O)N=Nc2c(O)n(Cc3ccccc3)c3ccccc23)cc1OC	none
CCCCOC(=O)c1ccc(NC(=O)c2ccc3c(c2)CCN3S(=O)(=O)c2ccccc2)cc1	Cruzain noTriton 13µM
Cc1ccc(NC(=O)Cn2cc(S(=O)(=O)N3CCN(c4ccccc4F)CC3)c3ccccc3c2=O)cc1F	Cruzain noTriton 7.94µM
CCc1ccc(S(=O)(=O)c2cnc(SCC(=O)Nc3ccc(OC)cc3OC)[nH]c2=O)cc1	none
Fc1ccc(Nc2nc(N3CCOCC3)c3ccccc3n2)cc1	Cruzain noTriton 16µM, Cruzain Triton inconclusive
CCc1ccc(N(CC)C(=O)c2ccc3c(=O)n4c(nc3c2)CCCCC4)cc1	none
Cn1c(=O)n(-c2ccc3c(c2)OCO3)c2nc(-c3ccccc3)nc(C(N)=O)c21	none
Cc1ccc(C(=O)COC(=O)c2cc(-c3ccccc3)nc3ccccc23)cc1C	none
COc1cccc(CNC(=O)CN2N=C(c3ccc(C)cc3)CCC2=O)c1	none
Cc1cccc(CC2S/C(=N/c3ccccn3)NC2=O)c1 (centres undefined)	none
CC(C)n1nc(C(=O)Nc2nc3ccc(S(C)(=O)=O)cc3s2)c2ccccc2c1=O	none
Cc1ccc(OC(C)C(=O)N2CCN(CCc3ccncc3)CC2)cc1C (centres undefined)	none
Cc1cc(C(=O)CSc2n[nH]c(-c3ccccc3F)n2)c(C)n1Cc1cccs1	Cruzain noTriton 15.8µM
CC(C)CCC(C)N=Cc1c(O)n(Cc2ccccc2)c(=O)c2ccccc12 (centres undefined)	Cruzain noTriton inconclusive
Cc1ccc(OCCSc2nc3ccc(NC(=O)c4ccco4)cc3s2)cc1	none
NC(=S)N=Nc1c(O)n(Cc2ccc(F)cc2)c2ccccc12	Cruzain noTriton inconclusive, Cruzain Triton 13µM
Cc1ccc(C2CC(=O)n3nc(-c4ccc(F)cc4)nc3S2)cc1 (centres undefined)	none
Cc1ccc(S(=O)(=O)ON2C(=O)c3cccc4cccc(c34)C2=O)cc1	none
COc1cc2c(cc1OC)C1=NC(=O)CN1C(SCc1ccc(C)cc1)=N2	none
CCC1(C)Cc2ccccc2-c2c1c(=O)n(Cc1ccccc1)c1nnnn21 (centres undefined)	Cruzain noTriton inconclusive
COc1cc(NC(=O)CN2CCN(CC(=O)Nc3ccc(F)cc3)CC2)cc(OC)c1	none
Cc1ccc(C)c(NC(=O)c2cc(S(=O)(=O)N3CCc4ccccc4C3)ccc2F)c1	none
CCOC(=O)c1cc2c(=O)n3ccccc3nc2n(CC2CCCO2)c1=NC(=O)c1ccc(F)cc1 (centres undefined)	none
COc1ccc(CCNC(=O)c2ccc3c(c2)CCN3S(=O)(=O)c2ccccc2)cc1	none
COc1ccc2[nH]c(=O)c(CN(Cc3cccs3)Cc3nnnn3Cc3ccccc3)cc2c1	none
Cc1ccc(NC(=S)N(Cc2cccs2)Cc2cc3cc(C)cc(C)c3[nH]c2=O)cc1	Cruzain noTriton 25µM
O=C(NCc1cccc(Cl)c1)NCc1noc2ccccc12	none
Cc1ccc(-c2[nH]nc3c2C(c2ccccc2OC(=O)N2CCOCC2)C(C#N)=C(N)O3)cc1 (centres undefined)	Cruzain noTriton 25µM
COc1ccc(-c2cc(C(F)(F)F)nc(SCCC(=O)Nc3ccc(NC(C)=O)cc3)n2)cc1	none
Cc1ccc(CN2CCSc3ccc(C(=O)NCc4ccc(OC(C)C)cc4)cc32)cc1	none
COc1cccc(NC(=O)c2cc3c(=O)n(Cc4cccnc4)ccc3nc2C)c1	none
O=C1CC(N(CCc2ccccc2)C(=S)Nc2ccccc2)C(=O)N1c1ccccc1 (centres undefined)	none
O=C(Nc1cccc(S(=O)(=O)Nc2ccccc2Cl)c1)c1ccc(N2CCCC2)c([N+](=O)[O-])c1	Cruzain noTriton 10µM
Cc1ccc(NC(=O)N2CCc3c(sc4c3CCCC4)C2c2ccccc2)cc1F (centres undefined)	Cruzain noTriton 7.9µM
COc1ccccc1Nc1nc(-c2cccc(N3C(=O)c4ccccc4C3=O)c2)cs1	Cruzain noTriton 7.9µM
Cn1c(=O)c2ncn(CC(=O)Nc3ccc4c5c(cccc35)CC4)c2n(C)c1=O	Cruzain noTriton 13µM, Cruzain Triton 13µM
Clc1nnc(N/N=C/c2ccccc2)c2ccccc12	none
O=C(N/N=C/c1cccc([N+](=O)[O-])c1)c1cc2ccccc2o1	Cruzain noTriton inconclusive
Cc1cccc(NC(=S)N(Cc2cccs2)Cc2cc3cc(C)ccc3[nH]c2=O)c1	Cruzain noTriton inconclusive
Cc1nc(-c2cccc(NS(=O)(=O)c3ccc4ccccc4c3)c2)cs1	Cruzain noTriton 25.1µM
Cc1cccc(NC(=O)CNc2cc(C)ccc2C)c1	Cruzain noTriton 20µM
COc1ccc(-c2cc3ccc(O)c(CN4CCN(C)CC4)c3oc2=O)cc1OC	none
COc1c(C=O)c(=O)[nH]c2c(OC)cccc12	none
Cc1ccccc1NC(=O)N1CCc2c(sc3c2CCCC3)C1c1ccccc1 (centres undefined)	Cruzain noTriton inconclusive
O=C(CNc1cc(S(=O)(=O)N2CCCC2)ccc1OCC(F)(F)F)Nc1ccc(SC(F)F)cc1	Cruzain noTriton 16µM
CCc1ccc2ncc3c(-c4ccc(C)cc4)nn(CC(=O)Nc4ccc(C)cc4)c3c2c1	none
COC(=O)C/C=C/[C@@H](C)[C@@H](Cc1ccccc1Br)OC	none
Cc1cc(=O)n(Cc2cccc(Br)c2)c2c1c(C)nn2-c1ccccc1	none
O=c1oc2cc(OCc3ccc(C(F)(F)F)cc3)ccc2cc1-c1ccccn1	none
CCOc1ccc(S(=O)(=O)N2CCc3ccccc3C2)cc1	none

Screens (PubChem BioAssay)
